# Assay outcomes: PubChem BioAssay, several laboratories
# An excerpt weighted towards active compounds, which were near 2.4% of everything screened.
# FAK inh: FAK kinase inhibitors, primary screen, biochemical. Focal adhesion kinase 1 (Homo sapiens), Q05397. AID 727, 2007. inhibition, %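 (tested at 7 µM)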. biochemical FAK kinase activity assay. 97,000 compounds, 0.84% hits; in the data active = inhibition above about 19%;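 note: 0% = DMSO and 100% = reference compound high control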
# JNK3 blocker: JNK3 kinase activity inhibitors, primary screen, biochemical, human, purified enzyme; 60,000 compounds, 0.61% hits; Mitogen-activated protein kinase 10 (Homo sapiens), P53779; inhibition, % at 8 µM; HTS; in the data active = inhibition above about 17%;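 note: 0% = DMSO and 100% = reference inhibitor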
# HUVEC tox IL1B: cytotoxicity in IL-1B stimulated HUVEC, primary screen, cytotoxicity control for IL-1B NFkB translocation project, imaging, Hoechst nuclear count, IL-1B stimulus; AID 845, 2007; cell count reduction, % at 2 µM; 94,000 compounds, 0.41% hits; HUVEC cell count loss;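 active = cell count reduction more than 3 SD above the screen-wide mean, cut at about 70% in these data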;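 note: normalized per plate to untreated control cells as the no-loss baseline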
# NFkB transloc inh: inhibitors of IL-1B driven NFkB p65 nuclear import, primary screen, imaging, HUVEC, IL-1B stimulus, high-content imaging. inhibition, % at 2 µM. HUVEC IL-1B NFkB p65 nuclear translocation imaging. 94,000 compounds, 0.43% hits. AID 796, 2007;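 active = inhibition above about 30% together with a positive call from visual inspection of the well image, limit read from the data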;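 note: nuclear over cytoplasmic p65 intensity ratio measured by imaging; 0% = IL-1B stimulated DMSO wells and 100% = unstimulated DMSO wells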
# Pyk2 oligo antag: antagonists of Pyk2 self-association, primary screen, Q293 cells, FERM NanoBiT luminescence, HTS; Protein-tyrosine kinase 2-beta (Homo sapiens), Q14289; stronger effect = lower value; 99,000 compounds, 0.83% hits; z-score (the deposit names both 25 µM and 10 µM);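 active = Z-score of -3 or lower, scaled per plate to the spread of control and sample wells; inactive = z-score above -3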;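 note: negative z-score means lost luminescence so less FERM oligomerization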
# IL1B NFkB pot: enhancers of NFkB p65 translocation in HUVEC – imaging, IL-1B stimulus, high-content imaging, primary screen | HUVEC IL-1B NFkB p65 nuclear translocation imaging | activation, % at 2 µM | 94,000 compounds, 0.3% hits;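 active = activation above 40%, about the mean plus 3 SD, also judged a hit on visual image review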;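 note: percent activation is computed from the nuclear over cytoplasmic p65 intensity ratio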
# * hit, by the source's call; ? = inconclusive; nt = not tested or not shown.
SMILES,FAK inh,JNK3 blocker,HUVEC tox IL1B,NFkB transloc inh,Pyk2 oligo antag,IL1B NFkB pot
CCCc1cc(=O)[nH]c(Nc2ccc(O)cc2)n1,0,nt,-7,-9,-0.9,9
COC(=O)/C=c1/s/c(=C(/C#N)C(=O)N2CCCCC2)n(-c2ccccc2)c1=O,nt,-6,nt,nt,nt,nt
COC(=O)c1ccc2c(c1)C(C)(C)C(/C=C/c1ccc(OC)c(OC)c1OC)=[N+]2C,5,nt,-2,37*,-0.21,-37
COc1ccc(-c2nnc(NC(=O)c3cc(Cl)ccc3Cl)o2)cc1,-8,-8,-9,-3,nt,3
O=C1C(c2ccc(F)cc2)N(C2CCCCC2)C(=O)CN1C1CCCC1 (centres undefined),-2,nt,-9,-128,-1.2,128*
COc1cc(/C=N/NC(=O)CSCc2ccc([N+](=O)[O-])cc2)cc(OC)c1OC,3,nt,89*,-10,0.11,10
CC(NCc1ccc(N(C)C)cc1)C1CC2CCC1C2 (centres undefined),3,nt,27,2,0.88,-1
Brc1ccc(Oc2ncc(CN3CCOCC3)s2)cc1,4,nt,-2,-1,-0.54,1
CCN(CC)c1ccc(C2NCC(c3ccc([N+](=O)[O-])cc3)O2)cc1 (centres undefined),0,nt,18,-3,-3.2*,3
CCN1C(=O)C2(C(C#N)=C(N)Oc3n[nH]c(-c4ccc(Cl)cc4)c32)c2ccccc21 (centres undefined),1,nt,-98,6,-3*,-6
NC(=O)c1ccsc1NC(=O)c1nc(-c2ccccc2)n(-c2ccccc2)n1,nt,-1,nt,nt,-4.4*,nt
C=CCn1c(=O)c(C(=O)Nc2cccnc2)c(O)c2ccccc21,23*,nt,11,1,-0.03,-1
Cn1c(=O)[nH]c(=O)c2c1nc(N1CCCC1)n2CCCSc1nc2ccccc2o1,nt,nt,nt,nt,-0.31,nt
O=C1C(=O)c2ccc(-c3ccccc3)cc2-c2ccccc21,56*,nt,21,-14,-4.8*,14
CCC(=O)N1CCN(c2cc(C)ccc2C)CC1,-7,5,-35,-4,0.94,4
CC(C)C(OC(=O)c1nsc(Cl)c1Cl)C(=O)NCc1ccc2c(c1)OCO2 (centres undefined),3,nt,86*,-5,1.2,-96
COc1ccc(S(=O)(=O)N(C)CC(=O)Nc2ccc3c(c2)OCO3)cc1OC,1,5,81*,7,-0.7,-7
CC(Oc1ccccc1Cl)c1nnc(N)s1 (centres undefined),0,nt,-4,-1,0.1,1
O=C(Nc1nccs1)c1ccc(Br)o1,1,18*,nt,nt,-0.23,nt
CCOC(=O)c1cnn(-c2ccccc2)c1NC(=O)CSc1nnc(-c2cccs2)n1CC,0,nt,6,-7,0.61,7
Cn1c(SCc2ccccn2)nnc1-c1ccncc1,nt,-5,nt,nt,-0.06,nt
COc1ccc(Cl)cc1NC(=O)CN1CCC(n2nnc3cc(F)ccc32)CC1,-1,4,92*,100*,1.4,-100
C/C(=N\Nc1ncc(Cl)cc1Cl)c1ccc(OC(F)F)cc1,nt,nt,nt,nt,-0.39,nt
COc1ccc(CNc2nc(NCc3ccc(OC)c(OC)c3)n(C(=O)c3cccs3)n2)cc1OC,4,nt,8,-3,-3.4*,3
COc1ccc2cc(CN(CCc3ccccc3)Cc3nnnn3Cc3ccco3)c(=O)[nH]c2c1,-3,-10,0,nt,0.31,168*
SMILES,FAK inh,JNK3 blocker,HUVEC tox IL1B,NFkB transloc inh,Pyk2 oligo antag,IL1B NFkB pot
CCCOC(=O)c1ccc(NC(=O)c2cc(OC)c(OC)c(OC)c2Br)cc1,-3,nt,-5,5,-2,-5
CC(=O)NC(Cc1ccccc1)C(=O)NC1CCN(C(=O)NC2CCCCC2)CC1 (centres undefined),-4,4,0,-4,0.25,4
O=C(CC1C(=O)NCCN1C(=O)Nc1ccccc1)Nc1cccc(C(F)(F)F)c1 (centres undefined),0,-3,-5,2,-3.2*,-2
Cc1ccc2nc(C3CCN(S(=O)(=O)c4ccc5ccccc5c4)CC3)[nH]c2c1,2,nt,-18,-4,-0.87,4
COCCNC(=O)c1ccccc1NC(=O)c1ccccc1N(C)S(=O)(=O)c1ccc(C)cc1,1,nt,-12,2,-0.38,-2
FC(F)(F)c1nnc(-c2ccccc2)nc1N1CCOCC1,0,nt,26,-9,0.12,9
CCCCNS(=O)(=O)c1ccc2nc(SCC(=O)Nc3sccc3C#N)[nH]c2c1,5,9,5,4,-3.7*,-4
C(=C/c1ccnc2nc(SC/C=C/c3ccccc3)nn12)/c1ccccc1,-6,nt,-18,-10,-3*,10
Cn1c(=O)c([N+](=O)[O-])c(NCc2ccccc2)c2ccccc21,7,nt,-1,0,-0.5,0
O=C(c1oc(=O)c2ccccc2c1-c1ccccc1)N1CCN(C2CCCCC2)CC1,-6,-1,-55,-27,nt,27
CCOC(=O)C(C(=O)NCCCN1CCOCC1)C1CCCCC1 (centres undefined),19*,nt,7,0,1.1,0
O=C(COC(=O)c1n[nH]c2ccccc12)NC(=O)NC1CCCC1,1,nt,-8,-9,-1.6,9
Cc1[nH]c2ccccc2c1Cc1n[nH]c(=S)o1,-3,nt,13,-46,nt,46*
COc1ccc(NC(=O)C2CCCN2S(=O)(=O)c2cccc3cccnc23)c(OC)c1 (centres undefined),7,9,-11,-75,nt,75*
COC(=O)c1cc(NC(=O)CCc2c(C)nc3ncnn3c2C)cc(C(=O)OC)c1,-4,2,12,-8,2.1,8
CC1CN(C2CCN(C(=O)COc3ccc(Cl)cc3)CC2)CC(C)O1 (centres undefined),2,nt,8,7,0.36,-7
Cc1oc2ccc(O)cc2c1C(=O)OC(C)C,1,nt,-21,-41,-0.48,?
Cc1nn(C(=O)c2cccs2)c(C)c1CN1C(=O)c2ccccc2C1=O,3,2,2,-10,1.3,10
NC(=O)c1c(NC(=O)Cc2cccs2)sc2c1CCC2,13,31*,-15,-3,-0.11,3
COC(=O)CSc1nnc(CNC(=O)c2ccccc2OC)n1C,-3,-2,-6,4,-0.12,-4
COc1ccc(N(CC(=O)Nc2cccc(C)c2C)S(=O)(=O)c2c(C)n[nH]c2C)cc1,-3,5,19,6,-3.3*,-7
Cc1occc1C(=O)NNC(=S)Nc1cccc([N+](=O)[O-])c1,2,nt,28,1,-0.98,-1
